# Shown is part of a subset that was picked to be rich in hits.
# LmPK inh – LmPK (Leishmania mexicana) enzyme inhibition; Q27686; AID 1721; purified LmPK, Kinase-Glo ATP luminescence, 1 h; Potency, µM (series often up to 57.5 µM), without a hit: top-dose activity change, negative = inhibition, hits mostly inhibitors; 290,000 compounds, 0.37% hits; active means well fitted curve in the direction sought with a large enough effect; inconclusive means small, poorly fitted or top-dose-only effect, or another doubt; inactive means no such curve, though single readings can be large; an effect the other way counts as inactive or inconclusive; further: potency means the concentration at half of the fitted maximal effect; on the % scale 0 is the no-effect control and ±100 the full control effect
# Target sequence (Q27686 whole entry, looked up): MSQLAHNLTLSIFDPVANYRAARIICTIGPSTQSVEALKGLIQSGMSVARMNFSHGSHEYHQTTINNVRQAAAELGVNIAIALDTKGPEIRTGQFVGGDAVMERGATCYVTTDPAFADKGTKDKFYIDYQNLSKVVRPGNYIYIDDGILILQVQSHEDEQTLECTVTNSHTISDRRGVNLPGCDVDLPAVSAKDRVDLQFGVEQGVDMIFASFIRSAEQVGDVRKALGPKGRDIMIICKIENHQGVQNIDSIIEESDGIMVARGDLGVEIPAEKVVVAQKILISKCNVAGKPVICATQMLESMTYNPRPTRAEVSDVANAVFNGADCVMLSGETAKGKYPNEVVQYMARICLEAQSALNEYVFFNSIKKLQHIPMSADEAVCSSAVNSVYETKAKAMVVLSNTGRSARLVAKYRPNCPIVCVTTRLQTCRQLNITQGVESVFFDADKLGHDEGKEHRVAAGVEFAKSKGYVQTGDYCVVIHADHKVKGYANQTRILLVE
#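 Purified LmPK (0.1 nM) converted ADP (0.1 mM) to ATP with PEP (0.5 mM) in imidazole buffer pH 7.2 with KCl and MgCl2, 1 h at room temperature. ATP was read by Kinase-Glo luminescence; data normalized to uninhibited and no-enzyme controls.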
# Shiga toxin inh – blocks Shiga toxin action in Vero cells. inhibition, % at 38.7 µM. 290,000 compounds, 9.2% hits. AID 2315. Vero cells, Shiga toxin protein synthesis inhibition reporter; in the data active means inhibition mostly above about 28%, no sharp cut-off; inactive means mostly below about 43%; further: 0% is about no effect
# Cycloheximide cs – counter-screen for Shiga toxin inhibitors: cycloheximide protein synthesis inhibition; cell reporter, cycloheximide protein synthesis inhibition counterscreen; max response, %; 300,000 compounds, 12% hits; AID 2314; in the data active means max response mostly above about 13%, no sharp cut-off; inactive means mostly below about 14%; further: read at 38.3 µM for the half of the compounds with a filed dose; 0% is about no effect
# Tb PYK inh – T. brucei pyruvate kinase inhibition. TbPYK enzyme, Kinase-Glo Plus ATP luminescence, 45 min. Potency, µM (doses to about 76.8 µM), for the others: at the top dose activity, negative = inhibition, usual class: inhibitors. AID 624173. 410,000 compounds, 0.12% hits; active means well fitted curve in the direction sought with a large enough effect; inconclusive means small, poorly fitted or top-dose-only effect, or another doubt; inactive means no such curve, though single readings can be large; an effect the other way counts as inactive or inconclusive; further: potency means the concentration at half of the fitted maximal effect; on the % scale 0 is the no-effect control and ±100 the full control effect; nearly all actives have a fitted effect of over 50% in size
#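 T. brucei PYK with substrate was exposed to pin-transferred compounds across a concentration series, then started with 130 uM ADP (final). After 45 min at room temperature, Kinase-Glo Plus luminescence was read, normalized and curve-fitted.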
# NS1 function inh – inhibitors of influenza NS1 protein function | AID 2326 | Potency, µM (top dose mostly 46.1 µM), without a hit: at the highest dose activity, positive = more growth | 270,000 compounds, 0.4% hits; further: potency means the concentration at half of the fitted maximal effect; actives are rising curves; nearly all actives have a fitted effect of over 50% in size
#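 A cell-based growth assay was used: compounds that relieve NS1-induced slow growth of budding yeast raise OD600. Assay medium was yeast nitrogen base with ammonium sulphate and -URA supplement, pH 6.0, with 2% galactose.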
# SARS PLP yeast – blocks SARS-CoV papain-like protease in a yeast assay | Potency, µM (doses to about 32.9 µM), inactives show top-dose activity, positive = growth rescue, actives largely listed as activators | 330,000 compounds, 0.19% hits | AID 485353 | S. cerevisiae expressing SARS-CoV PLpro, growth rescue; further: potency means the concentration at half of the fitted maximal effect; 0% is about no effect; nearly all actives have a fitted effect of over 55% in size
# Active calls of the source: *; ? = inconclusive; nt = no result shown; + = active, no number; ! = not confirmed by another sample; [ ] = remark or other dose. Unless noted, the call rests on the fitted dose curve.
SMILES,LmPK inh,Shiga toxin inh,Cycloheximide cs,Tb PYK inh,NS1 function inh,SARS PLP yeast
COc1ccc(-c2csc3ncnc(N4CCN(c5ccccc5[N+](=O)[O-])CC4)c23)cc1,0%,-8,1,-14%,?,5%
Fc1ccc(N/N=C/C=C/c2ccccc2)c(F)c1,-2%,34*,32*,-6%,-10%,-39%
CCCc1nnc(SCC(=O)Nc2nnc(CC)s2)n1CC1CCCO1 (centres undefined),-12%,-7,-5,-5%,-2%,1%
O=C(CSc1nnc(C2CCCCC2)o1)Nc1ccccc1Cl,1%,71*,15,-9%,-32%,3%
Cc1ccc2nc(NC(=O)CSCC(=O)OCC(=O)c3ccccc3)sc2c1,2%,15,18*,-2%,-8%,25%
C=CCN=c1scc(-c2ccccc2)n1/N=C/c1ccccn1,2%,+,20*,-1%,-31%,-60%
CC(=O)Nc1cnc(NC(=O)c2cccc(F)c2)cc1C,-18%,55*,50*,-9%,-3%,9%
COc1ccccc1C(=O)ON=C1c2ccccc2-c2ccccc21,1%,29,19*,-16%,-18%,-8%
O=C(/C=C/c1c(Cl)cccc1Cl)NCCc1ccccc1,4%,-8,14,13%,0%,5%
O=C(OCC(=O)N1CCCC1)c1cccc(Br)c1,3%,54*,20*,-2%,-10%,-3%
Cc1ccc(Nc2ccc([N+](=O)[O-])nc2[N+](=O)[O-])cc1,-2%,-2,22*,-13%,15%,-6%
O=C1CC(c2ccccc2)Cc2[nH]c(=O)c(C(=O)Nc3ccc(OC(F)(F)F)cc3)cc21 (centres undefined),nt,nt,nt,3%,nt,nt
O=C1OC2C(O)C(O)OC2C1O (centres undefined),nt,nt,nt,-8%,nt,nt
COC(=O)c1cccc(NC(=O)CCN2C(=O)C3CC=CCC3C2=O)c1 (centres undefined),nt,nt,nt,3%,nt,0%
Fc1cccc(F)c1CSc1nc2ccccc2[nH]1,-12%,111*,37*,-5%,-8%,-5%
CC(=O)c1ccccc1NCC(=O)Nc1ccc(C)cc1,1%,61*,30*,-2%,-41%,-2%
O=C1CSC2(C(=O)N(Cc3cccc(C(F)(F)F)c3)c3ccccc32)N1c1ccc(F)c(F)c1 (centres undefined),nt,nt,nt,0%,nt,nt
CSc1ncccc1C(=O)NCc1nnc2ccccn12,nt,nt,nt,1%,nt,0%
Fc1cccc(-c2cc3nc4c(c(N5CCN(c6cnccn6)CC5)n3n2)CCCC4)c1,nt,nt,nt,nt,-2%,nt
O=C(Nc1ccccc1)c1[nH]ncc1[N+](=O)[O-],-6%,25,7,-6%,-62%,0%
O=c1c2oc3ccccc3c2n(Cc2ccc(Cl)cc2)c(=O)n1Cc1ccc2c(c1)OCO2,nt,nt,nt,3%,nt,nt
CC1(C)N=C(SCc2ccc(F)cc2)c2ccccc2N1,nt,nt,nt,1%,nt,nt
COC(=O)c1ccc(COC(=O)c2cccnc2Cl)cc1,-8%,97,37*,0%,0%,-3%
O=C(CCNC(=O)c1ccc([N+](=O)[O-])cc1)NNC(=O)c1ccccc1F,nt,nt,nt,1%,nt,0%
Cc1ccc(NC(=O)c2nnn(-c3ccc4c(c3)OCCO4)c2N)cc1,-5%,112*,37*,2%,-7%,2%
SMILES,LmPK inh,Shiga toxin inh,Cycloheximide cs,Tb PYK inh,NS1 function inh,SARS PLP yeast
COc1cccc(/C=N/c2oc(-c3ccccc3)cc2C#N)c1O,-17%,0,24*,-3%,-2%,-11%
O=C(O)C1CCN(C(=O)c2ccccc2Cl)CC1,5%,-18,-4,2%,-3%,21%
CC(=O)c1cccc(NS(=O)(=O)c2ccc(N/C=C\C(=O)c3ccc(F)cc3)cc2)c1,2%,122*,37*,-18%,5%,?
CC1CCCN(C2(O)C(=O)Nc3c(C(F)(F)F)cccc32)C1 (centres undefined),2%,24,9.4*,6%,3%,0%
O=C(c1cnn(-c2cccc(F)c2)c1)c1ccccc1O,0%,100*,24*,0%,3%,-1%
O=C(Nc1nc(SCc2ccc(F)cc2)ns1)c1ccco1,-6%,34,16*,1%,-50%,-110%
CCc1ccccc1NS(=O)(=O)c1ccc(-c2coc(C)n2)cc1,nt,nt,nt,5%,nt,nt
O=c1c(CCc2ccccc2)nc2cnc(Nc3ccccc3)nc2n1Cc1cccs1,nt,nt,nt,-6%,nt,nt
COc1cc(SC)ccc1C(=O)N(C)Cc1ccccc1,0%,28,22*,3%,-36%,0%
COc1cccc(-c2csc(N3CCN(C(=S)Nc4ccccc4)CC3)n2)c1,2%,-4,1,7%,22%,1%
O=C(Nc1ccccc1)O/N=C/c1ccc(F)cc1,-5%,54*,27*,0%,-45%,-9%
COc1cccc(CNC(=O)C(Cc2ccccc2)NS(=O)(=O)c2ccc3c(c2)oc(=O)n3C)c1 (centres undefined),nt,nt,nt,-3%,nt,nt
OC(CN1CCN(c2ccccc2F)CC1)c1ccc(F)cc1 (centres undefined),4%,12,9.9*,4%,1%,0%
Cc1ccc(-c2nnc(NCc3nc4ccccc4[nH]3)c3ccccc23)cc1S(=O)(=O)N1CCOCC1,-6%,-8,-4,-6%,?,21%
Cc1cc(Nc2ccc(Cl)cc2)n2cnnc2n1,nt,nt,nt,-7%,nt,nt
N#CC(C#N)=Cc1cc2ccccc2nc1N1CCCCC1,1%,41*,42*,5%,-21%,-40%
Cn1nnnc1SCc1csc(Nc2ccccc2)n1,6%,123*,28*,1%,-4%,4%
O=C(O)c1ccc(N/N=C/c2cc3c(cc2[N+](=O)[O-])OCO3)cc1,-3%,42*,17,-13%,nt,1%
CC(=O)c1cccc(OCc2cc(C(=O)N3CCSCC3)no2)c1,-6%,150*,48*,-2%,-16%,?
COc1ccc(OCC(=O)N/N=C2\CCc3ccccc32)cc1,4%,13,1,-1%,?,7%
CCOC(=O)c1sc(-c2ccccc2)nc1C,-5%,30,34*,3%,8%,0%
CCOc1ccc(NC(=O)COC(=O)Cc2ccsc2)cc1,nt,nt,nt,2%,nt,-5%
C[c-]1[c-](C)[c-](C)[c-](C)[c-]1C.[Fe].c1cc2nccc(N3CCCC3)[c-]2c1 (centres undefined),32µM*!,7,-1,-16%,-6%,6%
Cc1ccc(NC(=O)c2cc(=O)c3ccccc3o2)c(C)c1,-4%,-4,2,-1%,4%,-19%
COc1cc(/C=N/Nc2nc(C)cc(=O)[nH]2)cc(OC)c1O,1%,-3,-3,-1%,6%,0%
CCOc1ccc(NC(=O)c2ccc(NC(=O)c3ccc(CN4CCOCC4)cc3)cc2)cc1,-2%,32,6,-3%,0%,0%
